This note sets out measurements from PubChem BioAssay AID624330 (Southern Research Specialized Biocontainment Screening …, 2012).

Where “and” joins values, the source holds several entries; their conditions need not be identical. Equal values may be shown once. Hit rate of the full screen: of about 340,000 compounds, about 2,100 (0.62%) were called active. A selection follows. Potency and affinity values are given separately. Values without a mark were called inactive.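 Rule for the calls: active = first-screen hits whose inhibition reached a set limit at any dose in the follow-up dose series; inconclusive = inhibition above the set first-screen limit but never retested; inactive = the rest.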

The assay deals with Rac GTPase-activating protein 1 (Homo sapiens) (UniProt Q9H0H5). As to the kind of experiment: blockers of MgcRacGAP-driven Rac1 GTP hydrolysis – biochemical, ADP Hunter fluorescence, primary and confirmatory, confirmation (AID 624330).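 Note: fluorescence reports GDP produced by GAP-driven GTP hydrolysis.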 The settings on record: MgcRacGAP-stimulated Rac1 GTP hydrolysis, at 30 µM, stronger effect = higher value, GST-tagged Rac1 F28L mutant substrate.
Sequence of Rac GTPase-activating protein 1 (Homo sapiens) (Q9H0H5 whole entry, looked up): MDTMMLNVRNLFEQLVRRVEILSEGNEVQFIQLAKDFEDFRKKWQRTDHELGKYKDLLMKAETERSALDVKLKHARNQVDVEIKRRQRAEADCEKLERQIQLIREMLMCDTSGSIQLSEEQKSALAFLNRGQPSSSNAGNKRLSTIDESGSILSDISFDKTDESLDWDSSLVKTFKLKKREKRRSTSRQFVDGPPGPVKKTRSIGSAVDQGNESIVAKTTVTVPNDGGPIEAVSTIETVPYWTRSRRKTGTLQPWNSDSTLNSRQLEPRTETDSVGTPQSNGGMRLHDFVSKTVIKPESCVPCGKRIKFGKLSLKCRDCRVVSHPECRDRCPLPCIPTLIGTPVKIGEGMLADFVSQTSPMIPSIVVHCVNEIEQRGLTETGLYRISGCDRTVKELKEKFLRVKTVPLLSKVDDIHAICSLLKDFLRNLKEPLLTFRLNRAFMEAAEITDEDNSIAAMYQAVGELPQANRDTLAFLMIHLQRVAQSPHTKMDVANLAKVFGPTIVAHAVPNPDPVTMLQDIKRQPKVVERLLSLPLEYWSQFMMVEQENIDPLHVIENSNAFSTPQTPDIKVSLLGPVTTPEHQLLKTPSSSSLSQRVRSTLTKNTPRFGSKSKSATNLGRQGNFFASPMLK
Turning to `O=C(NCc1ccco1)c1ccccc1`, the inhibition is 4.89%.
For `O=C(NCc1ccco1)c1cc2sccc2n1Cc1ccccc1` the value was 12.8%.
The same measure for `O=C(NCC1CCCO1)c1ccccc1` (stereo not drawn): -0.11%.
The same measure for `O=C(Cn1c(C(=O)NCCCN2CCOCC2)cc2sccc21)c1ccccc1`: 29.1%; for `CN1CCc2c(n(CC(O)CNCc3ccccc3)c3ccccc23)C1=O` (stereo not drawn): 8.39%.
As to `COc1cc(C(F)(F)F)c(C(=O)N(C)Cc2ccc(Cl)c(Cl)c2)cn1`, the inhibition was 5.07%.
The same measure for `O=C(CN1C(=O)c2ccccc2S1(=O)=O)Nc1ccc(S(=O)(=O)N2CCCC2)cc1`: -4.76%; for `CN1CCN(S(=O)(=O)c2ccc(Cl)cc2)CC1`: 4.29% and 1.92%; for `O=S(=O)(c1ccc(Cl)cc1)N1CCCCCC1`: 4.19%.
The same measure for `Cc1ccc(S(=O)(=O)NCCc2ccccc2)cc1`: 8.77%; for `Cc1ccc(S(=O)(=O)N2CCC(C(=O)N3CCCC(C(F)(F)F)C3)CC2)cc1C` (stereo not drawn): 5.5%.
The same measure for `CCOC(=O)C1=C(C)NC(=O)CC1c1cc2c(cc1Br)OCO2` (stereo not drawn): 14.8%; for `CCOC(=O)C1=C(C)N(C)C(=O)NC1c1cc2c(cc1[N+](=O)[O-])OCO2` (stereo not drawn): 11.2%.
As to `COc1ccc(CC(Cc2ccc(OC)c(OC)c2)NC=O)cc1OC`, the inhibition was 8.2%.
The same measure for `O=C(Nc1ccccc1C(=O)Nc1ccccc1)c1ccco1`: 3.51%; for `CCOc1ccc(N2C(=O)C3C(c4ccccc4F)NN(C(=O)c4ccc(C)cc4)C3C2=O)cc1` (stereo not drawn): -3.94%; for `CC(=O)C1C(c2ccc([N+](=O)[O-])cc2)c2c(noc2C)CC1(C)O` (stereo not drawn): -3.68%.
The same measure for `CC(C)(C)OC(=O)n1cc(/C=N/NC(=O)c2ccco2)c2ccccc21`: 6.56%.
The same measure for `O=C(O)CCCN1C(=O)/C(=C\c2ccc(-c3nc4ccccc4s3)o2)SC1=S`: 10.4%; for `O=C(O)CCCN1C(=O)/C(=C/c2ccc(-c3nc4ccccc4s3)o2)SC1=S`: 11.9%.
For the compound `COc1ccc(NC(=O)CNC(c2ccccc2)c2ccccc2)cc1Cl`, the inhibition was 5.6%.
For `Cc1cccc(NC(=O)Cn2c(=O)oc3cc(S(=O)(=O)N4CCCC4)ccc32)n1` the value was 9.63%; for `CN(C)S(=O)(=O)Oc1ccc(Cl)cc1C(=O)Nc1ccc(F)cc1F`, 0.65%.
On to `Cc1ccc(N=Cc2c(O)c3ccccc3oc2=O)c(C)c1`, for which the inhibition is 5.4%.
The same measure for `Cc1ccc(F)cc1N=Cc1c(O)c2ccccc2oc1=O`: 7.61%.
The same measure for `COc1ccccc1NC(=O)C(=O)N1N=C(C(C)C)CC1(O)C(F)(F)F` (stereo not drawn): -2.51%; for `O=C(NCc1cccc(C(F)(F)F)c1)C1CC(c2ccc(C(F)(F)F)cc2)=NO1` (stereo not drawn): 7.21%.
The same measure for `Cc1ccc(Nc2cc(C)nc3ncnn23)c(C)c1`: 7.05%; for `Cc1ccc(C)c(N2CCN(CCCc3ccccc3)CC2)c1`: -8.46%; for `Cc1ccc(NC2=C(Cl)C(=O)c3ccccc3C2=O)cc1`: 5.85%.
As to `CCc1ccc(S(=O)(=O)/N=C2\C=C(Nc3ccc(O)cc3)C(=O)c3ccccc32)cc1`, the inhibition was 10.1%.
The same measure for `O=C(O)c1ccc(NC2=C/C(=N/S(=O)(=O)c3ccccc3)c3ccccc3C2=O)cc1`: 11.5%; for `CCN(CC)c1ccc(NC2=C(Cl)C(=O)c3ccccc3C2=O)cc1`: 28.6%; for `O=C1C(Nc2ccccc2)=C/C(=N/S(=O)(=O)c2cccs2)c2ccccc21`: 13.2%.
For `O=C1C(Cl)=C(NCCCO)C(=O)c2ccccc21` the value was 7.29%.
As for `Cc1ccc(NC2=C/C(=N/S(=O)(=O)c3cccs3)c3ccccc3C2=O)cc1`, the inhibition was 12.6%.
For `CCNC1=C(Cl)C(=O)c2ccccc2C1=O` the value was 9.6%.
The same measure for `CC(C)CN1CCC(=O)N([C@H](COc2ccccc2)c2ccccc2)CC1`: 12.8%; for `O=C(CN1C2CCCC1CC(NC(=O)c1ccco1)C2)Nc1ccccc1` (stereo not drawn): 9.34%; for `CN(CC(=O)Nc1cccc(F)c1)CC(=O)N(C)c1c(N)n(Cc2ccccc2)c(=O)[nH]c1=O`: 7.85%.
The same measure for `CC(C)c1ccc(NC(=O)COC(=O)c2c[nH]c(=O)[nH]c2=O)cc1`: 6.27%; for `Cc1ccc(C(=O)Nc2ncccc2O)cc1S(=O)(=O)N1CCCCC1`: -2.55%; for `Cc1csc(=O)n1CC(=O)OCC(=O)NCc1ccc(Cl)cc1Cl`: 8.92%.
Take `O=C(Nc1ccc(Cl)cc1)C(c1ccccc1)N1CCOCC1` (stereo not drawn): the inhibition is 1.96%.
Regarding `COC1=C(Nc2ccccc2)C(=O)c2ccccc2C1=O`, the inhibition was 11.3%.
The same measure for `COC1=C(Nc2ccc(C)cc2)C(=O)c2ccccc2C1=O`: 6.66%.
The same measure for `Nc1nc(COc2ccc(Cl)cc2)cs1`: 5.42%; for `O=C(Nc1ccc2c(c1)OCCO2)C1CC(O)CN1C(=O)Nc1ccccc1` (stereo not drawn): 5.39%; for `Cc1cc(C(=O)NNC(=O)/C=C/c2ccccc2Cl)c(C)o1`: 6.81%.
For `Cc1cc(C(=O)NNC(=O)/C=C/c2ccc(F)cc2)c(C)o1` the value was 0.14%; for `COc1cccc(-c2cc(C(=O)Nc3cccnc3)no2)c1`, 3.22%.
Turning to `Cc1c(Cl)cccc1NC(=S)NCc1cccs1`, the inhibition was 5.46%.
The same measure for `COCC(=O)NC1CCN(S(=O)(=O)c2ccc(C(=O)O)cc2)CC1`: 3.4%.
In the case of `COc1cc2cnc(-c3ccccc3)c(C(=O)c3ccc(F)cc3)c2cc1OC`, the inhibition was 6.22%.
For `Cc1cc(C)n2nc(N)c(N=Nc3ccc(Cl)cc3)c2n1` the value was 8.06%.
In the case of `Cc1cc(C)n2nc(N)c(N=Nc3ccccc3)c2n1`, the inhibition was 13.3%.
Regarding `Nc1nn2c(-c3ccccc3)cc(=O)[nH]c2c1N=Nc1ccc(Br)cc1`, the inhibition is 4.26%.
For `Cc1ccc(N=Nc2c(N)nn3c(C)cc(C)nc23)cc1` the value was 7.06%; for `COc1ccc(C(=O)NNC(=O)CSc2ccccc2)cc1`, 0.63%.
For `Cc1ccc(N(CC(=O)N2CCN(C3CCCCC3)CC2)S(=O)(=O)c2cccnc2)cc1` the value was -4.65%.
For `N#CC(C#N)=C1C(=O)N(CCN2CCCCC2)c2ccccc21` the value was -11.4%; for `O=C(CSc1nc(NS(=O)(=O)c2ccccc2)cc(=O)[nH]1)Nc1ccc(Cl)cc1`, -0.7%.
In the case of `NS(=O)(=O)c1ccc(NC(=S)N2CCC(Cc3ccccc3)CC2)cc1`, the inhibition is 18.2%.
For `NS(=O)(=O)c1ccc(CCNC(=O)CN2CCC(Cc3ccccc3)CC2)cc1` the value was 6.03%; for `Cc1ccc(OCC(=O)NNC(=O)C2CC(=O)N(c3ccc4c(c3)OCCO4)C2)cc1` (stereo not drawn), 6.61%.
For `O=C(CCc1nnc(CCCCc2ccccc2)o1)NCc1cc(F)ccc1F`, the inhibition was 9.91%.
For `Cn1c(CCC(=O)OCC(=O)Nc2ccc(Oc3ccccc3)cc2)nc(=O)c2ccccc21` the value was 2.65%; for `CC(C)Cc1n[nH]c(=O)[nH]1`, 4.75%; for `COc1ccc(C=C2NC(=O)NC2=O)cc1O`, 10.9%.
For `O=C1NC(=O)/C(=C/c2cccc(O)c2)N1` the value was 5.03%.
The same measure for `COc1ccc(C=C2SC(=O)NC2=O)cc1OC`: 6.99%.
On to `CCN(CC)c1ccc(/C=C2\NC(=O)NC2=O)cc1`, for which the inhibition was 30.9%.
For `COc1cc(/C=C2\SC(=N)N(c3ccc(F)cc3)C2=O)ccc1O` the value was 20.9%; for `O=C1NC(=O)C(=Cc2ccccc2)N1`, -1.98%; for `CC1(C)CC(=O)C(C=NCCN2CCN(C(=O)c3ccc(F)cc3)CC2)=C(O)C1`, 0.28%.
The same measure for `COc1ccccc1CN1CC(C(=O)NCc2nccn2C)CCC1=O` (stereo not drawn): 10.1%.
For `COC(=O)[C@@]12CCCN1[C@H](c1ccc(-c3ccccc3)cc1)[C@H]1C(=O)N(C)C(=O)[C@H]12` the value was 8.21%; for `COc1ccc(CCNC(=O)Cn2ccc3c(OC)cccc3c2=O)cc1OC`, 8.24%.
Regarding `CCOC(=O)C1=C(COC(=O)/C=C/c2cccc(Br)c2)NC(=O)NC1C` (stereo not drawn), the inhibition is 2.35%.
For `Cc1cccc(C)c1-n1nnnc1C1(Nc2ccccc2)CCCCC1` the value was 8.6%.
For the compound `CN(C(=O)c1ccc(NC(=O)Cc2cccc(NC(=O)C3CCCN(C(=O)C4CCCC4)C3)c2)cc1)C1CCCC1` (stereo not drawn), the inhibition was 8.78%.
The same measure for `CC(=O)c1ccc(C(=O)N2CCCC(Nc3ccc(C(C)C)cc3)C2)s1` (stereo not drawn): -45.7%; for `CC(=O)c1ccc(C(=O)N2CCCC(Nc3ccccc3)C2)s1` (stereo not drawn): 7.53%.
The same measure for `CC(=O)c1ccc(OCC(=O)N2CCCC(Nc3ccc(C)c(C)c3)C2)cc1` (stereo not drawn): 14.3%; for `COc1ccc(OCC(=O)N2CCCC(Nc3ccc(C)c(C)c3)C2)cc1` (stereo not drawn): 14.3%.
For `COc1ccc(C(=O)N2CCCC(Nc3ccc(C(C)C)cc3)C2)c(OC)n1` (stereo not drawn) the value was 2.96%; for `Cc1ccc(C(=O)N2CCCC(Nc3ccc(C(C)C)cc3)C2)cn1` (stereo not drawn), 7.62%.
Consider `COc1ccc(NC2CCCN(C(=O)c3cccnc3)C2)cc1` (stereo not drawn), for which the inhibition is 26.2%.
Consider `COc1cc(OC)cc(C(=O)NCC2CCCN(C(=O)c3csc(C(C)C)n3)C2)c1` (stereo not drawn), for which the inhibition was 8.24%.
For `CC(C)(C)c1ccc(C(=O)NCCCN2CCN(CCCNC(=O)c3ccc(C(C)(C)C)cc3)CC2)cc1` the value was 0.51%.
For `COC(=O)C1=C(O)C(C(=O)OC)C(c2ccc(C)cc2)C(C#N)(C#N)C1c1ccc(C)cc1` (stereo not drawn) the value was 6.45%; for `COc1ccc(/C=C/C(=O)Nc2cc(C(F)(F)F)ccc2Cl)cc1`, 0.39%.
For `CCOC(=O)C1=C(C)NC(C)=C(C(=O)OCC)C1c1cccc([N+](=O)[O-])c1` the value was 10.8%.

Usually inhibition stands for the drop in the measured response relative to a control, in per cent.
